The source of these data is the supplement of paper PMC13094657.

± gives the standard deviation of the averaged measurements.
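Note: viability of the cells left after supernatant collection, read with Deep Blue dye added for 4 h, as absorbance at 570 nm minus 600 nm.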

The subject of this experiment is MDA-MB-231. Nature of the experiment: cell viability relative to vehicle unstimulated control (fraction); higher = more viable cells. As to conditions: pre-treatment time: 18 h then 24 h IFNg/TNF.
As for `CSC(=O)OCC1=C[C@H](O)[C@H]2C(C(=O)O)=CO[C@@H](O[C@@H]3O[C@@H](CO)[C@@H](O)[C@@H](O)[C@H]3O)[C@H]12` [Paederosidic acid] (compound dose: 10 uM), the cell viability was 1.14 ± 0.012.

As for `C[C@H](CC[C@@H](O[C@@H]1O[C@H](CO)[C@@H](O)[C@H](O)[C@H]1O)C(C)(C)O)[C@H]1CC[C@@]2(C)[C@@H]3CC=C4[C@@H](CC[C@H](O)C4(C)C)[C@]3(C)[C@H](O)C[C@]12C` [Mogroside I A1] (compound dose: 10 uM), the cell viability turned out to be 0.881 ± 0.068.

Turning to `C/C=C(/C)C(=O)O[C@H]1C(C)=C[C@]23C(=O)[C@@H](C=C(CO)[C@@H](O)[C@]12O)[C@H]1[C@@H](C[C@H]3C)C1(C)C` [Ingenol 3-Angelate] (compound dose: 10 uM), the cell viability worked out at 0.958 ± 0.11.

Take `CCCCCCCCCCCCCC(=O)O[C@@]12[C@H](O)[C@@H](C)[C@@]3(O)[C@@H](C=C(CO)C[C@]4(O)C(=O)C(C)=C[C@@H]34)[C@H]1C2(C)C` [Phorbol 13-myristate] (compound dose: 10 uM): the cell viability was 1.03 ± 0.065.

For the compound `C[C@H]1[C@H](C)CC[C@]2(C(=O)O)CC[C@]3(C)C(=CC[C@@H]4[C@@]5(C)CCC(=O)C(C)(C)[C@@H]5CC[C@]43C)[C@H]12` [Ursonic acid] (compound dose: 10 uM), the cell viability is 0.9233 ± 0.0046.

As to `C[C@@H]1CC[C@@]2(OC1)O[C@H]1C[C@H]3[C@@H]4CC=C5C[C@@H](O)C[C@@H](O)[C@]5(C)[C@H]4CC[C@]3(C)[C@H]1[C@@H]2C` [Ruscogenin] (compound dose: 10 uM), the cell viability worked out at 1.01 ± 0.037.

`CC1(C)CC[C@]2(C(=O)O[C@@H]3O[C@H](CO)[C@@H](O)[C@H](O)[C@H]3O)CC[C@]3(C)C(=CC[C@@H]4[C@@]5(C)CC[C@H](O[C@@H]6O[C@H](C(=O)O)[C@@H](O)[C@H](O)[C@H]6O[C@@H]6O[C@H](CO)[C@@H](O)[C@H](O)[C@H]6O)C(C)(C)[C@@H]5CC[C@]43C)[C@@H]2C1` [Ginsenoside Ro] (compound dose: 10 uM): the cell viability is 0.928 ± 0.091.

As to `C[C@@H]1O[C@@H](O[C@@H]2[C@H](O)[C@@H](O)[C@H](O[C@H]3CC[C@@]4(C)C(CC[C@]5(C)C4C=C[C@]46OC[C@@]7(CCC(C)(C)CC74)[C@@H](O)C[C@]65C)C3(C)C)O[C@@H]2CO[C@@H]2O[C@H](CO)[C@@H](O)[C@H](O)[C@H]2O)[C@H](O)[C@H](O)[C@H]1O` (some centres not stated) [Saikosaponin C] (compound dose: 10 uM), the cell viability was 0.928 ± 0.063.

In the case of `C[C@@]12CC[C@@H]3[C@@](CC[C@H]4[C@@]3(C)CCC[C@@]4(C)C(=O)O)(CC1=O)C2` [Isosteviol] (compound dose: 10 uM), the cell viability came to 1.02 ± 0.084.

For `C=CC(=C)CCC=C(C)C` [Myrcene] (compound dose: 10 uM), the cell viability was 1.02 ± 0.055.

Turning to `CC(C)=CCC/C(C)=C/CC/C(C)=C/CC/C=C(\C)CC/C=C(\C)CCC=C(C)C` [Squalene] (compound dose: 10 uM), the cell viability was found to be 0.914 ± 0.13.

Take `CC(CC(=O)C[C@@H](C)[C@H]1CC(=O)[C@@]2(C)C3=C(C(=O)C[C@]12C)[C@@]1(C)CC[C@H](O)C(C)(C)[C@@H]1C[C@@H]3O)C(=O)O` (some centres not stated) [Ganoderic acid B] (compound dose: 10 uM): the cell viability worked out at 0.95 ± 0.032.

As for `C=C(CC[C@@H](C(=O)O)[C@H]1[C@H](O)C[C@@]2(C)C3=C(CC[C@]12C)[C@@]1(C)CC[C@H](OC(C)=O)C(C)(C)[C@@H]1CC3)C(C)C` [Pachymic acid] (compound dose: 10 uM), the cell viability amounted to 0.862 ± 0.1.

As to `C[C@@H]1O[C@@H](OC[C@H]2O[C@@H](Oc3c(-c4ccc(O)cc4)oc4cc(O)cc(O)c4c3=O)[C@H](O)[C@@H](O)[C@@H]2O)[C@H](O)[C@H](O)[C@H]1O` [Kaempferol 3-rutinoside] (compound dose: 10 uM), the cell viability worked out at 1.1 ± 0.14.

In the case of `Cc1cc(O)c2c(c1)C(=O)c1cc(O)cc(O[C@@H]3O[C@H](CO)[C@@H](O)[C@H](O)[C@H]3O)c1C2=O` [Emodin-8-glucoside] (compound dose: 10 uM), the cell viability came to 0.9845 ± 0.0046.

With `O=c1cc(-c2ccc(O)c(O)c2)oc2c([C@@H]3O[C@H](CO)[C@@H](O)[C@H](O)[C@H]3O)c(O)cc(O)c12` [Orientin] (compound dose: 10 uM), the cell viability came out at 0.922 ± 0.069.

On to `CC(=O)OC1C2C(OC(=O)c3ccccc3)C(C)CC2(OC(C)=O)C(=O)C(C)=CC2C(CCC13CO3)C2(C)C` (configuration not stated) [Euphorbia factor L25] (compound dose: 10 uM), for which the cell viability was found to be 1.057 ± 0.0038.

Regarding `C=C1C(=O)O[C@H]2C1CC[C@@](C)(O)C13C=CC(C)(C21)C1(C3)C(=O)O[C@@H]2C3C(C)=CCC3[C@](C)(O)[C@H](OC(C)=O)CC21` (some centres not stated) [Handelin] (compound dose: 10 uM), the cell viability came out at 0.83 ± 0.29.

Regarding `C[C@@]12C[C@@]3(O)O[C@@H](O1)[C@]1(COC(=O)c4ccccc4)[C@H]3C[C@@]12O[C@@H]1O[C@H](CO)[C@@H](O)[C@H](O)[C@H]1O` [Paeoniflorin] (compound dose: 10 uM), the cell viability stood at 1.03 ± 0.16.

In the case of `CC1(C)O[C@H]2CC(=O)OC[C@]23[C@H]2CC[C@@]4(C)[C@H](c5ccoc5)OC(=O)[C@H]5O[C@]54[C@]2(C)C(=O)C[C@@H]13` [Limonin] (compound dose: 10 uM), the cell viability came out at 0.9819 ± 0.0068.

Consider `C[C@@]12C[C@@]3(O)O[C@@H](O1)[C@]1(COC(=O)c4ccccc4)[C@@H]3C[C@]12O[C@@H]1O[C@H](COC(=O)c2ccccc2)[C@@H](O)[C@H](O)[C@H]1O` [Benzoylpaeoniflorin] (compound dose: 10 uM), for which the cell viability is 0.956 ± 0.034.

As for `C=C1CC[C@@H]2[C@](C)(CO)[C@H](O)CC[C@@]2(C)[C@@H]1C/C=C1/C(=O)OC[C@H]1O` [Andrographolide] (compound dose: 10 uM), the cell viability is 0.98 ± 0.018.
